WRN inhibitor – inhibitors of human WRN helicase. WRN helicase unwinding, fluorescent forked duplex, kinetic. Potency, µM (highest dose often 114 µM), for inactives: top-dose activity change, negative = inhibition, hits mostly inhibitors. 0.46% of 360,000 active. AID 651768; further: on the % scale 0 is the no-effect control and ±100 the full control effect; nearly all actives have a fitted effect of over 55% in size
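Enzyme (20 nM final) and test compound sit together 15 min at room temperature before substrate addition. Substrate is a single-forked duplex oligonucleotide (100 nM) labelled with fluorophore and quencher, with 2 mM ATP; helicase unwinding raises red fluorescence, read kinetically.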
POLB inh – blocks human DNA polymerase beta activity | AID 485314 | Potency, µM (doses to about 114 µM), for inactives: at the highest dose activity change, negative = inhibition, hits mostly inhibitors | Pol beta primer extension/strand displacement, fluorescence kinetic | P06746 | 1.3% of 340,000 active; further: on the % scale 0 is the no-effect control and ±100 the full control effect
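Reaction started by 50 nM substrate onto compound-treated Pol beta (10 nM, 15 min preincubation, room temperature); plates read at 0 min and 10 min. Normalized concentration-effect data fitted by four-parameter Hill equation.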
POLH inh – inhibitors of human DNA polymerase eta; 1.2% of 390,000 active; Q9Y253; AID 588591; Potency, µM (highest dose often 114 µM), inactives show top-dose activity change, negative = inhibition, hits mostly inhibitors; recombinant Pol eta, fluorescent DNA replication assay; further: on the % scale 0 is the no-effect control and ±100 the full control effect
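Pol eta at 10 nM preincubated with compounds 15 min at room temperature; reaction started with fluorescent substrate (50 nM final) and read kinetically at 0 and 10 min.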
Pol iota inh – inhibitors of human DNA polymerase iota. Q9UNA4. Pol iota fluorescent replication assay, 10 min. AID 588590. 1% of 390,000 active. Potency, µM (doses to about 115 µM), inactives show at the top dose activity, negative = inhibition, most hits filed as inhibitors
Target sequence (Q9UNA4 whole entry, looked up): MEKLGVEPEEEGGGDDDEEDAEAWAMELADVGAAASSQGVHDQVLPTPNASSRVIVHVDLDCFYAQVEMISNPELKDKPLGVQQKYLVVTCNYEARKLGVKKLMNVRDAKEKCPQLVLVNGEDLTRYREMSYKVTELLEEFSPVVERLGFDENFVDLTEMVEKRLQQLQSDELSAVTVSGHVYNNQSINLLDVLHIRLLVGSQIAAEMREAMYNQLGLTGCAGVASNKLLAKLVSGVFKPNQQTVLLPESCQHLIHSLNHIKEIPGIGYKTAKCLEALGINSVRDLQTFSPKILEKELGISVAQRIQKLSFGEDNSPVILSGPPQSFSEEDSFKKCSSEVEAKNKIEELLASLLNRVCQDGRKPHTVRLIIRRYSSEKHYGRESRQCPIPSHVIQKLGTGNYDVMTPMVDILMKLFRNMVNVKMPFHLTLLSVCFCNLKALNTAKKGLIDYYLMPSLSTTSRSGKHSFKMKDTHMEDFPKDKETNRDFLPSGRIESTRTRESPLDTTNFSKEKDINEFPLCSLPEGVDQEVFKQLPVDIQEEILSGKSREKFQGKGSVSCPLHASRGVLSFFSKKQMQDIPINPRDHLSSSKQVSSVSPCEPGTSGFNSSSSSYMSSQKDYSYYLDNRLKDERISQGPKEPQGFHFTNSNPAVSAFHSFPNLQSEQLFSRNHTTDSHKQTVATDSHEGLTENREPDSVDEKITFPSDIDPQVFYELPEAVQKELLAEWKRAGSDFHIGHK
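Pol iota at 10 nM preincubated 15 min with compounds at room temperature; reaction started with fluorescent substrate, 50 nM final. Fluorescence read kinetically at 0 and 10 min; buffer-only wells as negative control.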
FEN1 inh – blocks human flap endonuclease 1; Recombinant FEN1 flap cleavage, fluorescence, 15 min; 0.35% of 390,000 active; Potency, µM (series often up to 114 µM), inactives show top-dose activity change, negative = inhibition, usual class: inhibitors; P39748; further: on the % scale 0 is the no-effect control and ±100 the full control effect; nearly all actives have a fitted effect of over 65% in size
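Reaction started by adding substrate (50 nM final) to 10 nM enzyme after 15 min room-temperature compound preincubation. Reads at 0 and 15 min, with data normalized and fitted to a four-parameter Hill equation.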
Pol kappa inh – blocks human DNA polymerase kappa activity. purified Pol kappa, fluorescent DNA synthesis assay, 10 min. Potency, µM (doses to about 107 µM), for inactives: at the top dose activity, negative = inhibition, usual class: inhibitors. 0.53% of 400,000 active; further: on the % scale 0 is the no-effect control and ±100 the full control effect
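Fluorescent qHTS in 1536-well format: enzyme (10 nM) and compound sat 15 min at room temperature before 50 nM substrate (final) was added. Signal taken at 0 and 10 min; no-enzyme buffer wells were negative controls.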
Numbers without * were called inactive; ? = inconclusive; / = no result given; [ ] = remark or other dose. Shown are actives, neighbours in structure and some others; about 2.4% of the full set was active somewhere. The call rests on the fitted dose curve; in most records, active means well fitted curve in the direction sought with a large enough effect; inconclusive means small, poorly fitted or top-dose-only effect, or another doubt; inactive means no such curve, though single readings can be large; an effect the other way counts as inactive or inconclusive. Potency means the concentration at half of the fitted maximal effect.

SMILES	WRN inhibitor	POLB inh	POLH inh	Pol iota inh	FEN1 inh	Pol kappa inh
Cc1ccc(-c2csc(NC(=O)CSc3nc4ccccc4[nH]3)n2)cc1	-12.8%	5.5%	-14.8%	-11.2%	3.4%	-15.5%
CCCc1nn2c(=O)cc(COc3cccc(NC(=O)c4ccco4)c3)nc2s1	-7.3%	-13.0%	?	-25.4%	-5.3%	-14.5%
CC(C)P(=O)(c1cccc(C(=O)O)c1)C(C)C	1.2%	4.3%	-0.7%	13.7%	2.4%	-6.5%
CN1C2CCC1CC(N(CCc1ccccc1)C(=O)c1ccc(Cl)cc1)C2 (centres undefined)	-6.6%	7.9%	-12.9%	-0.6%	-4.4%	3.0%
Cc1ccsc1/C=N/NC(=O)C1CC(=O)N(c2ccc(F)cc2)C1 (centres undefined)	-6.1%	1.3%	-21.1%	15.6%	-15.1%	-19.8%
COc1ccc(C(CC(=O)N2CCCC(C)C2)c2c(OC)cc(OC)c3c(-c4ccccc4)cc(=O)oc23)cc1 (centres undefined)	?	35.5µM*	25.1µM*	50.1µM*	2.5%	79.4µM*
O=C(O)c1ccc(N2C(=O)CCCC2=O)cc1	0.2%	1.1%	-5.3%	-4.8%	19.7%	3.8%
O=C(O)/C(=C/c1ccc(Cl)c([N+](=O)[O-])c1)c1ccc(S(=O)(=O)N2CCCCC2)s1	-15.4%	/	28.2µM*	?	-3.5%	89.1µM*
Cc1cc(C)n2[nH]c(=O)c(N=Nc3cccc(Cl)c3)c2n1	-4.6%	38.6%	-5.9%	-1.2%	-4.4%	-1.6%
COc1ccc(C(=O)N(CCCO)Cc2cc3c(C)ccc(C)c3[nH]c2=O)cc1OC	-23.5%	18.0%	-16.5%	2.9%	-4.4%	3.0%
O=C(Cc1ccc(S(=O)(=O)N2CCOCC2)s1)Nc1ccccc1Br	-7.3%	35.5µM*	?	?	-15.4%	?
Cc1cccc(NS(=O)(=O)c2cc(C(=O)NCc3ccccn3)ccc2C)c1	-4.0%	-19.0%	-21.5%	30.3%	0.9%	-13.6%
O=C(NC(=S)Nc1cc([N+](=O)[O-])ccc1O)c1ccc2c(c1)OCO2	-17.4%	44.7µM*	1.1%	6.9%	-3.5%	-17.5%
O=C(Cn1ncc2c(=O)oc3ccccc3c21)NCC1CCCO1 (centres undefined)	3.9%	26.5%	-14.2%	21.2%	-14.7%	1.9%
Cc1ccc(/C=C2\SC(=S)N(NS(=O)(=O)c3ccc(C)cc3)C2=O)cc1	-8.7%[11.6 µM]	79.4µM*	?	6.5%	-9.6%	-7.1%
O=C(CCl)N(Cc1cc(=O)[nH]c2ccccc12)c1ccccc1	-3.9%	29.2%	50.1µM*	?	-14.4%	-2.5%
O=[N+]([O-])c1ccc2nc(SCc3cn4ccccc4n3)[nH]c2c1	-11.4%	2.1%	?	1.2%	-6.0%	-10.6%
COc1ccc2[nH]c(C(=O)N/N=C/c3ccc(OC)c(O)c3)cc2c1	-15.5%	28.2µM*	?	30.8%	-12.4%	?
COc1cc2c(NC3CCN(C)CC3)nc(N3CCCN(C)CC3)nc2cc1OCC1CCCCN1 (centres undefined)	/	/	/	?	20µM*	?
CCOc1ccc(C(NC(=O)CC)c2c(O)ccc3ccccc23)cc1 (centres undefined)	1.1%	0.4%	-9.9%	-15.1%	-23.7%	-4.4%
Cc1nc2c(C(=O)N(C)Cc3ccccc3)c[nH]n2c(=O)c1Cc1ccc(Cl)cc1	/	?	-10.7%	50.1µM*	?	89.1µM*
COc1ccc2nc(SCC(=O)Nc3ccccc3)[nH]c2c1	0.3%	28.2µM*	-15.2%	-15.2%	-0.6%	-11.0%
COc1ccc(S(=O)(=O)N(CCc2ccccc2)CC(=O)Nc2cc(Cl)ccc2C)cc1	/	-25.9%	-24.2%	89.1µM*	?	?
CCOc1ccc(-c2nnc3ccc(SCC(=O)NCc4ccco4)nn23)cc1	-23.3%	25.1µM*	?	?	-19.3%	-6.7%
COc1cc(-c2cnc3c(NC(C)=O)cc(-c4ccc(N5CCN(C)CC5)cc4)cn23)cc(OC)c1OC	-4.8%	/	/	/	/	/
SMILES	WRN inhibitor	POLB inh	POLH inh	Pol iota inh	FEN1 inh	Pol kappa inh
CCc1sc(C(=O)NCCc2ccc(S(N)(=O)=O)cc2)cc1Br	-2.7%	-0.7%	-10.0%	89.1µM*	-3.5%	0.0%
O=c1oc2c3c4c(cc2s1)CCCN4CCC3	?	22.4µM*	?	11.2µM*	?	?
C=C(C)C1CC=C(C)/C(=N/NC(=O)CNc2ccc(OCC)cc2)C1 (centres undefined)	-6.5%	-1.6%	-2.8%	89.1µM*	-6.3%	0.2%
Cn1cnc([N+](=O)[O-])c1SCC(=O)NN	-0.3%	-21.1%	-2.1%	79.4µM*	-25.3%	?
Cc1c(C(=O)O)c(O)cc2c1C(=O)c1c(O)c([C@H]3O[C@H](CO)[C@@H](O)[C@H](O)[C@H]3O)c(O)c(O)c1C2=O	/	/	/	79.4µM*	50.1µM*	3.16µM*
CCN(C(=O)CCS(=O)(=O)c1cc(Br)cc2c1N(C(=O)C1CC1)CC2)c1cccc(C)c1	/	-17.7%	-6.7%	-6.9%	-3.8%	0.0%
CC(=O)Nc1cccc(NC(=O)CSc2nc(C3CC3)nc3ccccc23)c1	-13.1%	?	-16.9%	28.1%	4.9%	-3.9%
O=C(COC(=O)c1ccccc1)NCc1ccco1	-7.3%[11.6 µM]	25.1µM*	12.6µM*	28.2µM*	-11.5%	?
CC1CCN(S(=O)(=O)c2ccc(NC(=O)C3CSC4(C)CCC(=O)N34)cc2)CC1 (centres undefined)	0.7%[11.6 µM]	/	20µM*	?	0.7%	-27.6%
CCN(CC)C(=O)Oc1ccc2c(c1)O/C(=C\c1ccco1)C2=O	6.6%	44.7µM*	-25.8%	?	-25.8%	-11.8%
CCc1ccc(NC(=O)Cn2ccn(-c3ccc(OC)cc3)c(=O)c2=O)cc1	/	31.6µM*	-5.9%	10.7%	0.4%	-11.4%
O=C(NCCc1csc(-c2ccc(F)cc2)n1)c1ccco1	/	5.7%	-10.5%	7.6%	-1.3%	-11.3%[60.1 µM]
COc1ccc(/C=N/Nc2nncn2N)cc1Br	-10.9%	-3.6%	-26.3%	8.91µM*	1.0%	-1.2%
CCCCCCCCCCCCCCCCCCc1ccc(C(=O)/C=C\C(=O)O)cc1	/	/	/	/	/	12.6µM*
COc1ccc(S(=O)(=O)NCc2cccs2)cc1	-7.7%	25.1µM*	-4.2%	-13.6%	-5.1%	-26.9%
Cc1cc2ccccn2c1C(=O)c1ccc(N/N=C/c2ccc(C(=O)O)cc2)c([N+](=O)[O-])c1	-9.6%	?	35.5µM*	?	-5.4%	-9.9%
O=C(O)c1cc(S(=O)(=O)O)ccc1O	2.4%	3.2%	-10.5%	0.6%	-2.2%	-13.8%
Cc1ccc(CN(C(=O)c2ccccc2F)c2ccccn2)o1	/	56.2µM*	-23.3%	79.4µM*	-13.8%	?
CC[C@]12c3[nH]c4ccccc4c3CCN1C(=O)C(CC(=O)NCC13CC4CC(CC(C4)C1)C3)C[C@@H]2C(=O)N1CCN(C(=O)C2CC2)CC1 (some centres undefined)	3.4%	/	-24.1%	11.0%	12.6%	-5.7%
CCOC(=O)C(=O)NNc1ccccc1OC	-13.0%	9.7%	-14.5%	137.2%	-6.9%	0.2%
CCc1ccc(NC(=O)Nc2cn(C)c(=O)c3ccccc23)cc1	/	-18.3%	-4.9%	?	-2.5%	-19.9%[60.1 µM]

Screening data as filed in PubChem.
